Rows were chosen to be rich in hits. Some 2.8% of all compounds tested hit in one or more screens of this group.
GASC-1 inh: inhibitors of human GASC-1 (JMJD2C) demethylase; Q9H3R0; GST-JMJD2C(1-420) H3K9me3 demethylation, DELFIA europium; inhibition, % at 2.35 µM; 0.069% of 330,000 active; AID 2099;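 active = more than half of a compound's replicate wells show inhibition beyond 50%, single wells judged on their own value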;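 also: signal counts dimethyl H3K9 product captured on neutravidin plate; 0% = median of DMSO wells and 100% = 0.3 times that DMSO median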
KLK7 zymogen act: activates the human kallikrein-7 zymogen | AID 652039 | purified proKLK7, EDANS-DABCYL substrate fluorescence; 100% is mature enzyme control, 0% vehicle | activation, % at 7 µM | 0.9% of 370,000 active;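 active = activation above the mean of all tested compounds plus 3 SD, computed per campaign excluding outliers beyond control limits, cut at about 13% in these data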
NR1D1 modulator: modulators of human Rev-erb alpha DNA binding. AID 1259318. activity, % at 10 µM. Rev-erbα–FITC-DNA binding, fluorescence polarization, 90 min. 0.79% of 370,000 active. P20393;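 active = activity above about 14%, limit read from the data; passing the limit was not always enough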;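 also: 0% = DMSO wells with 35 nM protein and 100% = DMSO wells with 750 nM protein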
PP1 counter: PP1-alpha (human) inhibition in PP5 counter-screen. P62136. purified PP1alpha, OMFP fluorescence. inhibition, % at 6.7 µM. 0.9% of 320,000 active;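 active = inhibition above the mean inhibition of all tested compounds plus 3 SD, computed separately for each screening campaign, cut at about 15% in these data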
PP5 primary: inhibitors of human protein phosphatase 5 (PP5). P53041. purified PP5c, OMFP substrate fluorescence. inhibition, % at 6.7 µM. 0.18% of 320,000 active. AID 1987;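 active = inhibition above the campaign's mean inhibition across all tested compounds plus 3 SD, cut at about 9.5% in these data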;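 also: 0% = DMSO only and 100% = 100 µM cantharidin control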
PG9 binder: small molecules binding HIV-1 gp120 antibody PG9; inhibition, % at 6.7 µM; AID 624416; 0.43% of 360,000 active; TR-FRET gp120-PG9 antibody binding; in the data active = inhibition above about 8.5%
Active calls of the source: *.

What do the screens show for `CC1CCN(Cc2c(C(=O)N/N=C/c3cccc(C(F)(F)F)c3)nnn2-c2nonc2N)CC1`?
GASC-1 inh: -10; KLK7 zymogen act: 0; NR1D1 modulator: 1; PP1 counter: 16*; PP5 primary: 5; PG9 binder: 0

Results for Cc1cc(Nc2ccc(Cl)c(C(F)(F)F)c2)cc(=O)n1-c1ccc(Cl)c(C(F)(F)F)c1 ?
KLK7 zymogen act: -8; NR1D1 modulator: 2; PG9 binder: -1

Results for O=C(Nc1ccccc1)Nc1nc2ncccn2c1-c1ccc(C(F)(F)F)cc1 ?
KLK7 zymogen act: 1; NR1D1 modulator: -1

How did C=CCNc1nc(NCCNC(C)=O)c2sc(-c3ccccc3)cc2n1 do in these assays?
KLK7 zymogen act: 1; NR1D1 modulator: 2; PG9 binder: -1

Results for CCOC(=O)CCCNC(=O)OC1CC2CC1[C@H]1CCCCN1[C@H]2C (stereo partly drawn) ?
KLK7 zymogen act: 0; NR1D1 modulator: -3

Results for CCC(C#Cc1ccccc1)NCc1ccc(OC)cc1OC (stereo not drawn) ?
NR1D1 modulator: 3

Results for O=C(O)c1ccccc1NC(=O)c1ccccc1Nc1ccccc1 ?
GASC-1 inh: 1; KLK7 zymogen act: 0; NR1D1 modulator: -7; PP1 counter: 17*; PP5 primary: 5; PG9 binder: 0

Results for COc1ccc(NC(=O)Nc2nnc(-c3ccccc3SCc3ccccc3)s2)cc1 ?
GASC-1 inh: -5; KLK7 zymogen act: -1; NR1D1 modulator: 4; PP1 counter: 19*; PP5 primary: 3; PG9 binder: -2

How did COC(=O)[C@]12C[C@H](CC(=O)N3CCN(C(=O)C4CC4)CC3)C(=O)N(Cc3ccccc3)C1=C[C@H](C1CCCC1)O[C@@H]2C do in these assays?
KLK7 zymogen act: 0; NR1D1 modulator: 3; PG9 binder: 2

Results for Cc1ccc(/C(O)=C2/C(=O)C(=O)N(c3ccccn3)C2c2ccc([N+](=O)[O-])cc2)cc1 (stereo not drawn) ?
GASC-1 inh: -1; KLK7 zymogen act: -1; NR1D1 modulator: 4; PP1 counter: 16*; PP5 primary: -1; PG9 binder: 1

How did NC(=O)[C@H](Cc1cc2ccccc2s1)NC(=O)[C@@H]1CC2(CC(c3cccc(NC(=O)[C@@H]4CCC(=O)N4)c3)=NO2)CN1C(=O)/C=C/Sc1ccccc1 (stereo partly drawn) do in these assays?
GASC-1 inh: 5; KLK7 zymogen act: 0; NR1D1 modulator: -1; PP1 counter: 17*; PP5 primary: 1; PG9 binder: 0

What do the screens show for `O=C(c1cc(-c2ccc(F)cc2)on1)N1CCCc2ccccc21`?
GASC-1 inh: 2; KLK7 zymogen act: 0; NR1D1 modulator: 4; PP1 counter: 16*; PP5 primary: 2; PG9 binder: 1

Results for NC(=O)C1CCN(C(=O)c2cnn(-c3ccccc3)c2NC(=O)c2cccc(F)c2)CC1 ?
GASC-1 inh: 75*; KLK7 zymogen act: 0; NR1D1 modulator: 0; PP1 counter: 0; PP5 primary: 2; PG9 binder: 0

How did O=C1CC(N2CCCC2)=NC(=O)N1c1ccc(Br)cc1 do in these assays?
KLK7 zymogen act: 0; NR1D1 modulator: -2

Results for CCn1c(=O)c(C(=O)CN2c3ccccc3CC2C)c(N)n(Cc2ccccc2)c1=O (stereo not drawn) ?
GASC-1 inh: 31; KLK7 zymogen act: 0; NR1D1 modulator: 0; PP1 counter: 16*; PP5 primary: 0; PG9 binder: -1

What do the screens show for `CC(=O)CSc1ncnc2sc3c(c12)CCCC3`?
GASC-1 inh: -14; KLK7 zymogen act: -1; NR1D1 modulator: -5; PP1 counter: -1; PP5 primary: 3; PG9 binder: 0

What do the screens show for `O=C(CSc1ncnc2ccccc12)Nc1cc(S(=O)(=O)N2CCCCC2)ccc1Cl`?
GASC-1 inh: -2; KLK7 zymogen act: 1; NR1D1 modulator: 2; PP1 counter: 16*; PP5 primary: 2; PG9 binder: 1

From PubChem
